Sampled rows, rich in hits. Any-hit rate of the full collection: about 12%.
FMDV inh – antivirals against foot and mouth disease virus; hit rate 1.2% among 410,000; AID 1159524; Potency, µM (doses to about 57.9 µM), without a hit: top-dose activity change, negative = inhibition, actives largely listed as inhibitors; FMDV antiviral cell-based qHTS; calls by dose curve; tested in HEK293T cells; also: read-out not given here; potency is read from the fitted curve at half-maximal effect; % is scaled to controls: 0 for no effect and ±100 for the full control effect; nearly all actives have a fitted effect of over 45% in size
Sm TGR inh – blocks Schistosoma mansoni thioredoxin glutathione reductase; Q962Y6; AID 485364; purified TGR, DTNB reduction, TNB absorbance 405 nm; Potency, µM (titrated, usually from 114 µM), for the others: top-dose activity change, negative = inhibition, actives largely listed as inhibitors; hit rate 3% among 360,000; active = well fitted inhibition curve with a large enough effect; inconclusive = small, poorly fitted or top-dose-only effect; inactive = no such curve, though single readings can be large or run the other way; also: potency is read from the fitted curve at half-maximal effect; % is scaled to controls: 0 for no effect and ±100 for the full control effect; nearly all actives have a fitted effect of over 60% in size
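First, TGR (20 nM dispensed) and NADPH were mixed with compound. Second, a 15 min room-temperature incubation followed. Third, further NADPH and then DTNB were added to start the reaction. Finally, TNB absorbance was monitored kinetically.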
CHX counter – counter-screen for Shiga toxin inhibitors: cycloheximide protein synthesis inhibition. cell reporter, cycloheximide protein synthesis inhibition counterscreen. max response, %. hit rate 12% among 300,000; in the data active = max response mostly above about 13%, no sharp cut-off; inactive = mostly below about 14%; also: read at 38.3 µM for the half of the compounds with a filed dose; 0% is about no effect
Shiga toxin inh – Shiga toxin inhibition; Vero cells, Shiga toxin protein synthesis inhibition reporter; inhibition, % at 38.7 µM; hit rate 9.2% among 290,000; AID 2315; in the data active = inhibition mostly above about 28%, no sharp cut-off; inactive = mostly below about 43%; also: 0% is about no effect
The depositor's hits bear a star.

Screening COc1ccc(C2=NOC(C(=O)Nc3ccc4c(c3)OCO4)C2)cc1OC (stereo not given) returned FMDV inh 5%, Sm TGR inh -10%, CHX counter 28* and Shiga toxin inh 89*.
For CC1=NN(c2cccc(C(=O)O)c2)C(=O)/C1=C\C=C\c1ccco1 the results were FMDV inh -20%, Sm TGR inh inconclusive, CHX counter 86* and Shiga toxin inh 126*.
`CCc1ccc(OCC(=O)Nc2ncn[nH]2)cc1` gave FMDV inh 44%, Sm TGR inh 6%, CHX counter 25* and Shiga toxin inh 58*.
For Cc1ccc(/C=C/C(=O)NCc2cccs2)c(C)c1 the results were FMDV inh 14%, Sm TGR inh 17%, CHX counter 37* and Shiga toxin inh 53*.
Screening CCOC(=O)COc1ccccc1/C=C\[N+](=O)[O-] returned FMDV inh 14µM*, Sm TGR inh 11µM*, CHX counter -11 and Shiga toxin inh -20.
`COc1ccc(C2C=C(c3ccccc3)Nc3nnnn32)cc1` (stereo not given) gave Sm TGR inh -5%, CHX counter 21* and Shiga toxin inh 53*.
`O=C(NCc1ccccc1)c1ccccc1-c1nc2ccccc2[nH]1` gave FMDV inh 3%, Sm TGR inh 5%, CHX counter 8 and Shiga toxin inh -5.
For CCOC(=O)c1ccc(NC(=O)CCc2c(C)nc3c(c(C)nn3-c3ccccc3)c2C)cc1 the results were FMDV inh -22% and Sm TGR inh -3%.
O=C(Nc1ccncc1)c1cccc(F)c1 was read as FMDV inh 4%, Sm TGR inh -14%, CHX counter -1 and Shiga toxin inh 1.
`CC(=Nc1cccc(O)c1)c1sc2ccccc2c1O` gave Sm TGR inh -3%, CHX counter 55* and Shiga toxin inh 111*.
`O=C(Nc1cnc2sc3c(n2c1=O)CCCC3)c1ccc(F)cc1` gave FMDV inh 16%, Sm TGR inh 9%, CHX counter 25* and Shiga toxin inh 44*.
For O=C(O)c1coc2ccccc12 the results were FMDV inh -20%, Sm TGR inh 3%, CHX counter -1 and Shiga toxin inh -7.
Screening CCC[C@H](NC(C)=O)C(=O)N[C@H]1CC(=O)ONCCCC[C@@H](C(N)=O)NC(=O)[C@H](Cc2c[nH]c3ccccc23)NC(=O)[C@H](CCCN=C(N)N)NC(=O)[C@@H](Cc2ccc3ccccc3c2)NC(=O)[C@H](Cc2cnc[nH]2)NC1=O returned CHX counter -5 and Shiga toxin inh -12.
Screening Cn1c(=O)oc2cc(S(=O)(=O)NCCC(=O)Nc3ccc4c(c3)OCCO4)ccc21 returned FMDV inh 0%, Sm TGR inh -2%, CHX counter 20* and Shiga toxin inh 14.
For Cc1ccc(-c2noc(CNc3ccccc3)n2)cc1 the results were FMDV inh 49%, Sm TGR inh -5%, CHX counter 37* and Shiga toxin inh 64*.
`Cc1ccc(C(=O)NCCSc2c(C)[nH]c3ccccc23)cc1[N+](=O)[O-]` gave FMDV inh 35µM*, Sm TGR inh 4%, CHX counter 9 and Shiga toxin inh 24.
`O=C(COC(=O)CNC(=O)C1CCCCC1)Nc1ccc2c(c1)OCCO2` gave FMDV inh 8%, Sm TGR inh 2%, CHX counter 26* and Shiga toxin inh 43.
`O=C1CC(NCCc2ccccc2)C(=O)N1CCc1ccccc1` (stereo not given) gave FMDV inh 2%, Sm TGR inh -36%, CHX counter 6 and Shiga toxin inh -6.
`CCOC(=O)N1CCN(c2cc(NCCC(=O)O)c3c4c(onc24)-c2ccccc2C3=O)CC1` gave FMDV inh 0%, Sm TGR inh inconclusive, CHX counter 5 and Shiga toxin inh 8.
COc1cccc(C(=O)Nc2c(C(=O)NC(C)(C)C)oc3ccccc23)c1 was read as FMDV inh -29% and Sm TGR inh 11%.
`CC1=NN(c2nc(-c3ccc(C)cc3)cs2)C(=O)C1N=Nc1ccc(C(N)=O)cc1` (stereo not given) gave FMDV inh -28%, Sm TGR inh -3%, CHX counter 15* and Shiga toxin inh 30.
Screening COc1ccc(C(=O)Oc2cc(-c3ccc(OC)c(OC)c3)cc(=O)c3c(C)oc(C)c23)cc1 returned FMDV inh -12% and Sm TGR inh inconclusive.
CCN(Cc1ccncc1)Cc1ccc2c(c1)CN(C(=O)c1ccccc1-n1cccn1)CCO2 was read as FMDV inh -10%.
Screening Cc1cc(C(=O)C(=O)Nc2nncs2)c(C)n1-c1ccc(Cl)cc1 returned FMDV inh 24% and Sm TGR inh 2%.
`CNc1ncnc2ccc(-c3cccc(OC)c3)cc12` gave FMDV inh -28%.
For COc1ccc2ncc3c(-c4ccccc4)nn(-c4ccc(C)c(C)c4)c3c2c1 the results were FMDV inh -13% and Sm TGR inh -13%.
`COc1ccc2nc(NC(=O)c3ccc(F)cc3)sc2c1` gave FMDV inh 17%, Sm TGR inh -8% and CHX counter 27*.
For C/C(=N\Nc1ccccc1Cl)c1ccc(-n2ccnc2)cc1 the results were FMDV inh -15%, CHX counter 31* and Shiga toxin inh 100*.
`O=C(CN1C(=O)/C(=C\c2cccs2)SC1=S)Nc1cccc(C(=O)O)c1` gave FMDV inh -6%, Sm TGR inh 1%, CHX counter 11 and Shiga toxin inh 53*.
`CC(=O)N1c2ccccc2C(C)(c2ccc(C)cc2)CC1(C)C` (stereo not given) gave FMDV inh inconclusive and Sm TGR inh 5%.
O=C(c1ccc(CNS(=O)(=O)c2ccccc2)cc1)N1CCC2(CC1)OCCO2 was read as FMDV inh 3%, Sm TGR inh 40µM*, CHX counter 52 and Shiga toxin inh 87.
Screening CSc1ccc(NC(=O)NCc2cccnc2)cc1 returned FMDV inh 67%, Sm TGR inh 5%, CHX counter 28* and Shiga toxin inh 39*.
CCN1CCN(c2cc(C)c3cc(NC(=S)N(C)Cc4ccccc4)ccc3n2)CC1 was read as FMDV inh 36%, Sm TGR inh 9%, CHX counter 10 and Shiga toxin inh -6.
For CCc1ccc(OCC(=O)N/N=C(\C)c2ccc(-n3ccnc3)cc2)cc1 the results were FMDV inh 1%, Sm TGR inh 1%, CHX counter 16* and Shiga toxin inh 51*.
For CC1CC(C)CN(C(=O)c2cc3ccccc3o2)C1 (stereo not given) the results were FMDV inh 59% and Sm TGR inh 0%.
Cc1ccc(-c2nc(CCNC(=O)C(=O)Nc3ccc(C)c(Cl)c3)cs2)cc1 was read as FMDV inh -25% and Sm TGR inh 5%.
Screening O=C(CSc1nc2ccccc2s1)N1c2ccccc2Sc2ccccc21 returned FMDV inh -22%, Sm TGR inh -11%, CHX counter -3 and Shiga toxin inh 4.
For O=c1cc(NCCc2ccccc2)c2ccccc2o1 the results were FMDV inh -8%, CHX counter 24* and Shiga toxin inh 42*.
